Experimental data taken from PubChem BioAssay (NCATS).
Several values for one entry are separate records, joined by “and”; a condition that tells them apart may be missing. Identical values can stand only once. Results filed as inconclusive are left out. Activity calls are given as the source filed them. Unless noted, calls follow the shape of the dose curve; as a rule, active = well fitted curve in the direction sought with a large enough effect; inconclusive = small, poorly fitted or top-dose-only effect, or another doubt; inactive = no such curve, though single readings can be large; an effect the other way counts as inactive or inconclusive.

What was measured:
[1] = qHTS profiling of the MIPE4 collection as inhibitors of Plasmodium falciparum (3D7) proliferation (AID 743344; call rule not given here;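 also: scaled between DMSO vehicle wells and 0.29 µM artemisinin as full inhibition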); settings: P. falciparum 3D7 in erythrocytes, SYBR Green DNA fluorescence, 72 h; at 28.5 µM unless noted
Procedure, shortened: (§1)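 Parasite DNA was quantified by SYBR Green I fluorescence (ex 485, em 535 nm) after overnight lysis in saponin/Triton buffer at room temperature. Cultures at 0.3% parasitemia and 2.5% hematocrit were first exposed to compound for 72 h at 37 C; signals were normalised to artemisinin (0.29 uM) and vehicle wells.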

[2] = qHTS profiling of the MIPE4 collection as inhibitors of Plasmodium falciparum (DD2) proliferation (AID 743345; call rule not given here); settings: P. falciparum Dd2 in erythrocytes, SYBR Green DNA, 72 h; at 28.5 µM unless noted
Procedure, shortened: as §1

[3] = qHTS profiling of the MIPE4 collection as inhibitors of Plasmodium falciparum (DD2) proliferation (Rep 2) (AID 743346; call rule not given here); settings: P. falciparum Dd2 in erythrocytes, SYBR Green DNA, 72 h; at 28.5 µM unless noted
Procedure, shortened: as §1

[4] = qHTS profiling of the MIPE4 collection as inhibitors of Plasmodium falciparum (HB3) proliferation (AID 743347; call rule not given here;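 also: plate controls were DMSO vehicle wells for no effect and artemisinin wells for full effect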); settings: P. falciparum HB3 in erythrocytes, SYBR Green DNA, 72 h; at 28.5 µM unless noted
Procedure, shortened: as §1

[5] = High-throughput drug toxicity screening in the BPDCN cell line Gen2.2 (AID 1224824; call rule not given here;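 also: cells exposed to compounds for 48 h before reading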); settings: Gen2.2 BPDCN cells; at 45.8 µM (top of the series) unless noted
Procedure, shortened: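 CellTiter-Glo luminescence read after 48 h compound exposure at 37 C defines viability; percent activity set with DMSO as 100% and bortezomib (9.2 uM final) as 0%. 500 exponentially growing cells per well, RPMI plus 10% FBS.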

[6] = High-throughput drug toxicity screening in the BPDCN cell line Cal-1 (AID 1224825; call rule not given here); settings: Cal-1 BPDCN cell viability, qHTS; at 45.8 µM (top of the series) unless noted
Procedure, shortened: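 CellTiter-Glo luminescence after 48 h compound exposure; percent activity scaled with DMSO as 100% and bortezomib (9.2 uM final) as 0%. Cal-1 cells seeded at 500/well in RPMI, 10% FBS, no phenol red.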

[7] = qHTS assay for measurement of the activity of small molecule inhibitors on Zika virus induced Caspase-3 activity in human iPSC derived neural progenitor cells (hNPCs) (AID 1224857); also: % of control where 0% means no effect; nearly all actives have a fitted effect of over 65% in size
Procedure, shortened: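 After overnight (16–20 h) culture at 350 cells/well, hNPCs get compound, then ZIKV 2 FFU/cell one hour later. Six hours on, Caspase-Glo 3/7 is added and luminescence measured.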

[8] = qHTS assay for measurement of the activity of small molecule inhibitors on Zika virus induced Caspase-3 activity in human astrocytoma cells (AID 1224859);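 also: plate controls were ZIKV-infected untreated cells for no effect and uninfected cells for full effect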
Procedure, shortened: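 Inhibition of Zika-induced caspase-3/7 activity: SNB-19 cells, 1 h compound pretreatment, ZIKV 2 FFU/cell for 6 h at 37 C, Caspase-Glo luminescence read-out.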

[9] = qHTS Screen of the MIPE 4.0 Collection Against Ewings Sarcoma (RDES) (AID 1259252); also: nearly all actives have a fitted effect of over 35% in size; also: potency is read from the fitted curve at half-maximal effect
Procedure, shortened: (§2)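 Log-phase cells in RPMI with 5% FBS attached for 4 h, then received compounds as a titration for 48 h at 37C, 5% CO2. Viability was read by CellTiter-Glo luminescence and normalized to DMSO and no-cell wells.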

[10] = qHTS Screen of the MIPE 4.0 Collection Against Ewings Sarcoma (TC71) (AID 1259253); also: nearly all actives have a fitted effect of over 40% in size; also: potency is read from the fitted curve at half-maximal effect
Procedure, shortened: as §2

[11] = qHTS Screen of the MIPE 4.0 Collection Against Ewings Sarcoma (EW8) (AID 1259255); also: nearly all actives have a fitted effect of over 35% in size; also: potency is read from the fitted curve at half-maximal effect;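 as to viability: 100% = DMSO-treated cells and 0% = medium-only wells without cells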
Procedure, shortened: as §2

[12] = qHTS Screen of the MIPE 4.0 Collection Against Ewings Sarcoma (TC32) (AID 1259256); also: nearly all actives have a fitted effect of over 45% in size; also: potency is read from the fitted curve at half-maximal effect
Procedure, shortened: as §2

[13] = P-glycoprotein substrates identified in KB-8-5-11 adenocarcinoma cell line, qHTS therapeutic library screen (AID 1346987); also: nearly all actives have a fitted effect of over 65% in size; also: potency is read from the fitted curve at half-maximal effect
Procedure, shortened: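 In this qHTS, P-gp-rich KB-8-5-11 cells received library compounds across a concentration range. Viability was quantified by luminescence after 72 h at 37 degree C.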

Compound | parasite growth, % of DMSO control [1] | parasite growth remaining, % of DMSO control (lower = more inhibition) [2] | parasite growth, % of control (lower = inhibition) [3] | growth, % of control [4] | cell viability, % of control (lower = more cytotoxic) [5] | viability (% of control) [6] | Potency [7] | Potency [8] | Potency [9] | Potency [10] | Potency [11] | Potency [12] | Potency [13]
N#CNC(=NCCCCCCOc1ccc(Cl)cc1)Nc1ccncc1 | 12.1% | 35.9% | 28% | 3.38% | 25.6% | 2.53% | inactive | inactive | inactive | 1.3 nM (active) | 3 nM (active) | inactive | 0.0042 µM (active)
Cc1cc(-c2nnc3n2CCCCC3)c(C)n1-c1ccccc1 | 23% | 36.9% | 26.6% | 16.4% | 229% | 98.4% | inactive | inactive | inactive | inactive | inactive | 18700 nM (active) | inactive
CCNC(=O)c1cc2c(-c3cc(OCCN4CCCC4)c(Cl)cc3Cl)nc(N)nc2s1 | 10.8% | 9.23% | 25.1% | 5.43% | 13.8% | 13.8% | inactive | inactive | 1180 nM (active) | 1320 nM (active) | 1180 nM (active) | 590 nM (active) | 5.26 µM (active)
COc1ccc(Nc2nccc(NCCO)n2)cc1 | 67.2% | 94.8% | 83.3% | 87.1% | 195% | 111% | inactive | inactive | inactive | inactive | inactive | inactive | inactive
Nc1nc2c(c(=O)[nH]1)N(C=O)[C@H](CNc1ccc(C(=O)N[C@@H](CCC(=O)O)C(=O)O)cc1)CN2 | 106% | 96.2% | 86.2% | 103% | 118% | 92.1% | inactive | inactive | inactive | inactive | inactive | inactive | inactive
COc1ccc2c(c1OC)C(=O)OC2[C@H]1c2c(cc3c(c2OC)OCO3)CCN1C (stereo not given in full) | 17.1% | 20.7% | 20.6% | 16.4% | 24.5% | 8.98% | inactive | inactive | 93.5 nM (active) | 235 nM (active) | 52.6 nM (active) | inactive | 1.87 µM (active)
CC(C)n1cnc2c(NCCc3ccc(O)cc3)nc(-c3csc4ccccc34)nc21 | 5.76% | 9.54% | 13.2% | 8.98% | 11.4% | 2.43% | inactive | inactive | 2350 nM (active) | 4180 nM (active) | 13200 nM (active) | 4180 nM (active) | 20.9 µM (active) and 20.6 µM (active)
Cc1ccc(-n2[nH]c(C)c(N=Nc3cccc(-c4cccc(C(=O)O)c4)c3O)c2=O)cc1C | 57% | 92.5% | 72.1% | 72.9% | 180% | 28.2% | inactive | inactive | 18700 nM (active) | 11800 nM (active) | 18700 nM (active) | 6620 nM (active) | inactive
Nc1nc(=O)n([C@H]2CSC(CO)O2)cc1F (stereo not given in full) | 399% | 99.2% | 160% | 250% | 249% | 102% | inactive | inactive | inactive | inactive | inactive | inactive | inactive
CCCCOc1ccc(C(=O)Nc2ccc(F)cc2F)cc1 | 108% | 95.7% | 174% | 94.1% | 152% | 105% | inactive | inactive | inactive | inactive | inactive | inactive | inactive
COc1cc(C(C)C)c(Oc2cnc(NC(CO)CO)nc2N)cc1I | 82.2% | 86.9% | 60.9% | 97.9% | 294% | 1.88% | inactive | inactive | 935 nM (active) | 1050 nM (active) | 7430 nM (active) | 1480 nM (active) | inactive
C=CCNc1c(O)cc2c(O)c1C[C@@H](C)C[C@H](OC)[C@@H](O)[C@@H](C)C=C(C)[C@H](OC(N)=O)[C@@H](OC)C=CC=C(C)C(=O)N2 | 4.69% | 6.14% | 11.1% | 8.78% | 5.31% | 6.05% | inactive | inactive | 2640 nM (active) | 2350 nM (active) | 5900 nM (active) | 264 nM (active) | 6.62 µM (active)
C[C@@H]1CC[C@@]2(OC1)OC1CC3C4CC=C5CC(O)CCC5(C)C4CCC3(C)C1[C@@H]2C (stereo not given in full) | 94.4% | 97.8% | 64.4% | 99.7% | 128% | 115% | inactive | inactive | inactive | inactive | inactive | inactive | inactive
OCC(O)C(O)C(O)CO (stereo not given) | 88.8% | 105% | 114% | 95.9% | 59.2% | 66.8% | inactive | inactive | inactive | inactive | inactive | inactive | inactive
c1cc(N[C@@H]2CCNC2)nc(-c2cnc3ccc(-c4cn[nH]c4)cn23)c1 | 5.24% | 8.57% | 9.64% | 3.77% | 3.68% | 3.36% | inactive | inactive | 16600 nM (active) | 26400 nM (active) | 16600 nM (active) | 23500 nM (active) | inactive
